From PubChem BioAssay come the findings set out here.

Activity calls are given as the source filed them.

A short description of experiment [1]: small molecules captured by biotinylated probe aFSTL3 – biochemical, small-molecule microarray, fluorescence 635/667, stem cell growth factor project, primary screen (AID 1064).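 Further: measures binding of the biotinylated anti-FSTL3 antibody to printed compounds.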 Particulars: higher = more signal.
The nature of experiment [2]: binders from COS7 lysate, DM2A8 probe, primary screen, torsin A project, cell lysate, small-molecule microarray, fluorescence 635/667 (AID 1065). Particulars: higher = more signal, COS7 lysate expressing mutant human TOR1A.
Experiment [3] in a line: small molecules captured by biotinylated probe aFGF2 – biochemical, small-molecule microarray, fluorescence 635/667, stem cell growth factor project, primary screen (AID 1067).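 Further: measures binding of biotinylated aFGF2 protein to printed compounds on slides; z-score merges feature fluorescence and signal-to-noise across triplicate slides.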 The following applies: higher = more signal.
The nature of experiment [4]: small molecules captured by biotinylated probe aFGF10 – biochemical, small-molecule microarray, fluorescence 635/667, stem cell growth factor project, primary screen (AID 1071).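 Further: score merges 667 nm spot intensity and signal to noise from triplicate slides.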 The following applies: higher = more signal.
In experiment [5] the target is Neurogenic locus notch homolog protein 2 (Homo sapiens) (UniProt Q04721). The experiment is described as follows: small molecules binding Notch2 protein – biochemical, small-molecule microarray, 635 nm fluorescence, stem cell growth factors, primary screen (AID 1073). Particulars: higher = more signal.
Neurogenic locus notch homolog protein 2 (Homo sapiens), sequence (Q04721 whole entry, looked up, canonical isoform): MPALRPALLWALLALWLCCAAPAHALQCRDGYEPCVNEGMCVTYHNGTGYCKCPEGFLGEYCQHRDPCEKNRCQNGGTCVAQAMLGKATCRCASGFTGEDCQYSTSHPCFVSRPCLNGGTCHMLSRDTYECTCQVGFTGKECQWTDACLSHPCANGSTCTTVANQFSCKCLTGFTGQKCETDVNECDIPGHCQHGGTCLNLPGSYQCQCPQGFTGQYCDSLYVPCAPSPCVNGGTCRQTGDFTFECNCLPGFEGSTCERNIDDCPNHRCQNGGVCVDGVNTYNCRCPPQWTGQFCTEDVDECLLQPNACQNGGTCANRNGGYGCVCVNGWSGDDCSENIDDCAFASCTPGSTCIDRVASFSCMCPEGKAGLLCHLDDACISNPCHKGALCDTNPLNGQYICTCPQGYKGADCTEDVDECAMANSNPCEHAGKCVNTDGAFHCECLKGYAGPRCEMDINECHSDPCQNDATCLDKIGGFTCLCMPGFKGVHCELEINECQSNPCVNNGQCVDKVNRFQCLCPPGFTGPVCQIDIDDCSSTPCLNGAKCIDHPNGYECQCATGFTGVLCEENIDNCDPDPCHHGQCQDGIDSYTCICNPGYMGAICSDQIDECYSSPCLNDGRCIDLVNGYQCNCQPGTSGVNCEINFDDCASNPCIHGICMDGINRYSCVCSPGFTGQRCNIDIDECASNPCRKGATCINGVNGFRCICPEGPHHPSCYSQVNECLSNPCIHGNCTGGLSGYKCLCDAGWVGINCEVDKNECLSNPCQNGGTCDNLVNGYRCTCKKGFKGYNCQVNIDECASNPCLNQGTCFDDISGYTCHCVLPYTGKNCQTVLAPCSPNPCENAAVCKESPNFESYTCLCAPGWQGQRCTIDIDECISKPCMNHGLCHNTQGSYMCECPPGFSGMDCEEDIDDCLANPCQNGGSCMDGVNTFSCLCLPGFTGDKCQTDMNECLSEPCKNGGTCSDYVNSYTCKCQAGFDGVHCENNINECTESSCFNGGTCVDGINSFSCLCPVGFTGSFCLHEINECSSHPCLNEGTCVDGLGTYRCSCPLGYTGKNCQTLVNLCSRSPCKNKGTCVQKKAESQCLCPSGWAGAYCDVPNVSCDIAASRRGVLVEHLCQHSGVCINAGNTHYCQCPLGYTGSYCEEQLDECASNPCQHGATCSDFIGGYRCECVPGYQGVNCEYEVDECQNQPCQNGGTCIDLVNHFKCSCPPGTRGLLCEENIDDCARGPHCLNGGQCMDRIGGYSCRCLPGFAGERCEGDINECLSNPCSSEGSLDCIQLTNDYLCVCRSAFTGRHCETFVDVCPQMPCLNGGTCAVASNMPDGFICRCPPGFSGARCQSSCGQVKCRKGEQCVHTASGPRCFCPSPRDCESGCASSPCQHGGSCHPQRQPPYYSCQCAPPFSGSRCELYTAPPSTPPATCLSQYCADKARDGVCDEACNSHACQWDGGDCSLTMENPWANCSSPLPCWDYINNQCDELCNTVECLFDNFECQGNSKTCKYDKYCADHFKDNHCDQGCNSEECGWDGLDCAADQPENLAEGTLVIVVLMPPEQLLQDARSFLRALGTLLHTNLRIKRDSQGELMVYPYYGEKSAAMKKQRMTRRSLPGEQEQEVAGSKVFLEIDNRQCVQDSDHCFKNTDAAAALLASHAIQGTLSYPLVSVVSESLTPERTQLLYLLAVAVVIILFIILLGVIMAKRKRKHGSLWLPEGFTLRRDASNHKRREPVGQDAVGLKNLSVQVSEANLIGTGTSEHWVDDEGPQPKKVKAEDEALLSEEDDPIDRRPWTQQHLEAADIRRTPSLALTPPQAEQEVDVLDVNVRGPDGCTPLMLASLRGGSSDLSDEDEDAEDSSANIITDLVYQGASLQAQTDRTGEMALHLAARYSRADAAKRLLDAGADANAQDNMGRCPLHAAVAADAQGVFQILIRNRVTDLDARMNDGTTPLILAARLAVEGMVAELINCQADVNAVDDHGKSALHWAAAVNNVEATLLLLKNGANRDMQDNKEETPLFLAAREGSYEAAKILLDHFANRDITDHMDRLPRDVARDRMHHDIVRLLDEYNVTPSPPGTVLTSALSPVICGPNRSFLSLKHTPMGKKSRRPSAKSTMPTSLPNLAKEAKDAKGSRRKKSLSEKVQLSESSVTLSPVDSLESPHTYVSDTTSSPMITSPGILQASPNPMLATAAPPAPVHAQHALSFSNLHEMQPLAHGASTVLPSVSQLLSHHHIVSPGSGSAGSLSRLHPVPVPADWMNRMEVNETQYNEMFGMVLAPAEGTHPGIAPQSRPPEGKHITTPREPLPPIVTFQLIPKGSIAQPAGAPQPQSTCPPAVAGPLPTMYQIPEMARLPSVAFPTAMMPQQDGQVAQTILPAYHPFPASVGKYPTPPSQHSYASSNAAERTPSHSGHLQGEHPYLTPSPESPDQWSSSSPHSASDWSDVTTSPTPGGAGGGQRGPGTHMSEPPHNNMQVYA
For experiment [6], the target named is Pro-neuregulin-1, membrane-bound isoform (Homo sapiens) (UniProt Q02297). Description: small molecules binding neuregulin-1 protein – biochemical, small-molecule microarray, fluorescence 635/667, psychiatric disease protein project, primary screen (AID 1075).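 Further: score combines 667 nm spot fluorescence with signal to noise.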 Particulars: NRG1 binding, 635 nm fluorescence, higher = more signal.
The test system of experiment [7] is Neuregulin-1 EGF-like domain. Description: small molecules binding NRG1 EGF domain – biochemical, small-molecule microarray, 635 nm fluorescence, primary screen (AID 1081).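 Further: binding of the protein to compounds printed on small-molecule microarray slides.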 The following applies: higher = more signal.
Experiment [8] is described as follows: FRG1 expression reporter modulators in myotubes – cell-based, C2C12 myotubes, firefly/Renilla luciferase, luminescence, FRG1 inhibition for FSHD, primary screen (AID 1084). The following applies: FRG1 promoter luciferase, higher = more signal, called active from +8 up or from −8 down.
Experiment [9] can be described thus: small molecules captured by biotinylated probe aFST – biochemical, small-molecule microarray, fluorescence 635/667, stem cell growth factor project, primary screen (AID 1086).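 Further: score merges 667 nm fluorescence with signal-to-noise of each printed compound spot.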 The following applies: higher = more signal.
Experiment [10] can be described thus: binders of probe aHhip on microarray, primary screen, stem cell growth factor project, biochemical, small-molecule microarray, fluorescence 635/667 (AID 1087).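 Further: score merges spot fluorescence at 667nm with spot signal to noise ratio.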 The following applies: higher = more signal.
The subject of experiment [11] is PRMT1 (protein arginine N-methyltransferase 1). Description: small molecules binding arginine methyltransferase PRMT1 – biochemical, small-molecule microarray, 635 nm fluorescence, primary screen (AID 1088).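 Further: binding of Prmt1 protein to compounds spotted on small-molecule microarray slides.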 The following applies: higher = more signal.
A short description of experiment [12]: growth effects on S. cerevisiae YJM789 – YJM789 clinical isolate, OD600, 24 h, basal, primary screen (AID 1089).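 Further: growth of clinical yeast isolate S. cerevisiae YJM 789 seeded 1000 cells per well; test concentration not given here.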 Particulars: higher = more signal, called active from +8 up or from −8 down.
The nature of experiment [13]: S. pombe growth modifiers, basal conditions – strain 972, OD600, 24 h, no modulator, primary screen (AID 1090).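 Further: basal condition with compound alone and no growth modifier present; test concentration not given here.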 The following applies: S. pombe 972 growth, higher = more signal, called active from +8 up or from −8 down.
The nature of experiment [14]: budding yeast growth modifiers under rapamycin – strain BY4716, OD600, 96 h, primary screen (AID 1091). Further: test concentration not given here. The following applies: S. cerevisiae BY4716 + rapamycin, higher = more signal, called active from +8 up or from −8 down.
In experiment [15] the target is Torsin-1A-interacting protein 2 (Homo sapiens) (UniProt Q8NFQ8). The experiment is described as follows: small molecules binding lysate-expressed LULL1 – cell lysate, human LULL1 lysate, 635/667 nm fluorescence, primary screen (AID 1092).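 Further: probe is lysate of COS7 cells overexpressing human LULL1; score merges per-feature 667 nm fluorescence with signal-to-noise.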 The following applies: small-molecule microarray, hLULL1 lysate binding, 635 nm fluorescence; higher = more signal.
Experiment [16] is described as follows: optical density change of DRC41 E. coli – strain DRC41, OD650, 24 h, E. coli filamentation project, primary screen (AID 1093).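 Further: MC1000 strain lacking acrAB efflux and sulA so SOS filamentation is blocked; test concentration not given here.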 The following applies: E. coli DRC41 growth, higher = more signal, called active from +8 up or from −8 down.
Experiment [17] is described as follows: probe aLefty2 binding to arrayed compounds – biochemical, biotinylated probe, 635/667 nm fluorescence, primary screen (AID 1094).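 Further: score merges spot fluorescence near 667 nm with spot signal-to-noise ratio.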 The following applies: small-molecule microarray, higher = more signal.
Experiment [18] has as its system Noggin (protein binding on small-molecule microarray). Description: small molecules binding Noggin protein – biochemical, 635/667 nm fluorescence, primary screen (AID 1095).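 Further: score merges 667 nm feature fluorescence with signal to noise over triplicate slides.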 Particulars: 635 nm fluorescence, higher = more signal.
The target in experiment [19] is Neurogenic locus notch homolog protein 3 (Homo sapiens) (UniProt Q9UM47). Description: small molecules binding NOTCH3 protein – biochemical, 635/667 nm fluorescence, primary screen (AID 1096). Particulars: small-molecule microarray, 635 nm fluorescence, higher = more signal.
Neurogenic locus notch homolog protein 3 (Homo sapiens), sequence (Q9UM47 whole entry, looked up): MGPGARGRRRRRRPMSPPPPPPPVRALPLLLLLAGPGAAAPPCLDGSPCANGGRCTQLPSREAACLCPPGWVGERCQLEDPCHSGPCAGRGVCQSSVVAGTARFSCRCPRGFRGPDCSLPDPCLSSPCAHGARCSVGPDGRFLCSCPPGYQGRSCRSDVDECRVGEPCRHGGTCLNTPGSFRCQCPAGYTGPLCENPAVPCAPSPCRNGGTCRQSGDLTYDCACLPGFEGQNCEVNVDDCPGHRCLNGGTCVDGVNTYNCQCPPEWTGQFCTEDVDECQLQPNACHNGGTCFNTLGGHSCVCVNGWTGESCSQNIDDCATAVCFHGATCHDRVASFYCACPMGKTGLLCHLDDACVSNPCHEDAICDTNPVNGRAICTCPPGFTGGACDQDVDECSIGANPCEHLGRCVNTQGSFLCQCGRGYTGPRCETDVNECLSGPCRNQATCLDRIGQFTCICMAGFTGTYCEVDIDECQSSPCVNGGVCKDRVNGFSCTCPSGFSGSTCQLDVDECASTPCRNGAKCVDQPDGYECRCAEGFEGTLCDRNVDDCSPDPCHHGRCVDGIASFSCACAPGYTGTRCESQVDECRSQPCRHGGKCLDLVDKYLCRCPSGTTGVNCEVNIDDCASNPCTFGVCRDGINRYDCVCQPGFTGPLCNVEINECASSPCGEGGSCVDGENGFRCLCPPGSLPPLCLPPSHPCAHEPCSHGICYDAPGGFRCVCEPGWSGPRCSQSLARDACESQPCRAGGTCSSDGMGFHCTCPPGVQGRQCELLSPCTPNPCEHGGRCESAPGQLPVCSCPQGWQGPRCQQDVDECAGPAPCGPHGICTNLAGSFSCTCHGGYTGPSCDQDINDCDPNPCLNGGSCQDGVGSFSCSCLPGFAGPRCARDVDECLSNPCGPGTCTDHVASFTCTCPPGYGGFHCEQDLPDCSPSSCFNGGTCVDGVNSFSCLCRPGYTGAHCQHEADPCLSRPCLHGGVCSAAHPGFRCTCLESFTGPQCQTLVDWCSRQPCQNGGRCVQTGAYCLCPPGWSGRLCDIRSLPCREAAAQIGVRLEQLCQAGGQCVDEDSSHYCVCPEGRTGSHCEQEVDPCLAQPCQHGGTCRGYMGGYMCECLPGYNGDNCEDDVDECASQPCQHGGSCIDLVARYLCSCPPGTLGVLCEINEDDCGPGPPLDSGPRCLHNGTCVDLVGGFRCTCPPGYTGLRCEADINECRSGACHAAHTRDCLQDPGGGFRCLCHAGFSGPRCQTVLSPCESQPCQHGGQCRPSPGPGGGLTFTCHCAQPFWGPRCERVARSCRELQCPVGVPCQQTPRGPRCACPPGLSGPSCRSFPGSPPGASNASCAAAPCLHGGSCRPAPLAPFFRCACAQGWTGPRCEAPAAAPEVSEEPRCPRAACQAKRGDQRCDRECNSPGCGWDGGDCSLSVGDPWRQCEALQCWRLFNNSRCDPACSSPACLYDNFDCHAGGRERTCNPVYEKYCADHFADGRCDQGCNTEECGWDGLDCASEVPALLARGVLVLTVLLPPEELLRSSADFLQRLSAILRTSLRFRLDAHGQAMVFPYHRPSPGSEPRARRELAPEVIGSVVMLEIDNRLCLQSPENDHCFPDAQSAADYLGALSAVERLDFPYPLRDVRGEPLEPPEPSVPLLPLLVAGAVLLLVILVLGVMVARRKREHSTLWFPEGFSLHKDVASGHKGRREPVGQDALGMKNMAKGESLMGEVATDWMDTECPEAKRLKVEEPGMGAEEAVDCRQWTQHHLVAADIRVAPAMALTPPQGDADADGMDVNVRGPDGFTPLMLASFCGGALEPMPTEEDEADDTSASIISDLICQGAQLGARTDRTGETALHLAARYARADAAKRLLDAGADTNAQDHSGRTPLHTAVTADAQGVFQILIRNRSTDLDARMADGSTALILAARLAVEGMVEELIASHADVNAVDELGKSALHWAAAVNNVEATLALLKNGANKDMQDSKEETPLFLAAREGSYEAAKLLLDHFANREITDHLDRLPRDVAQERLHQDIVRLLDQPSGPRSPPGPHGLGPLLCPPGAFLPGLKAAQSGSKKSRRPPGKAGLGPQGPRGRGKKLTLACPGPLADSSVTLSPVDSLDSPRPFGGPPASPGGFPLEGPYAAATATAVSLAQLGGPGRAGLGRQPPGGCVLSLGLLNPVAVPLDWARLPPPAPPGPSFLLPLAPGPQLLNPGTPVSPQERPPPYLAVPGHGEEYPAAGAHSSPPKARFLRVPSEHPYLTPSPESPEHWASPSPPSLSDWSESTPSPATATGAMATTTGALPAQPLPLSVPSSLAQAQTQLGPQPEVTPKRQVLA
Experiment [20] can be described thus: probe aEGFR binding to arrayed compounds – biochemical, biotinylated probe, 635/667 nm fluorescence, primary screen (AID 1097).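 Further: probe is a biotinylated anti-EGFR antibody binding compounds printed on slides; score combines fluorescence near 667 nm and signal to noise of each spot.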 Particulars: small-molecule microarray, higher = more signal.

`COCCOC(=O)N1C(=O)[C@@]2(c3cc(C#CCNC(N)=O)ccc31)[C@H](c1ccc(O)cc1)N1[C@H](c3ccccc3)[C@H](c3ccccc3)OC(=O)[C@H]1[C@@H]2C(=O)N1CCN(c2ncccn2)CC1`: the composite z-score in experiment [1] is -0.487; in experiment [2], 0.594; in experiment [3] it was 0.0762; in experiment [4] it was 0.661; in experiment [5], 0.629; in experiment [6], 1.19. In addition, the composite z-score in experiment [7] was 1.1; in experiment [9], 0.34; in experiment [10] it was -0.218; in experiment [11], 1.42; in experiment [15], 3; in experiment [17] it was 0.24. The values for the composite z-score in experiment [18], in [19] and in experiment [20] were 0.96, 1.15 and 0.187, respectively. Further, the z-score is -0.523 (inactive) in [8]; 1.74 (inactive) in experiment [12]; 1.94 (inactive) in experiment [13]; 4.35 (inactive) in [14]; -0.561 (inactive) in experiment [16].
Turning to `COCCOC(=O)N1C(=O)[C@@]2(c3cc(C#CCNC(N)=O)ccc31)[C@H](c1ccc(OCCO)cc1)N1[C@H](c3ccccc3)[C@H](c3ccccc3)OC(=O)[C@H]1[C@@H]2C(=O)NC[C@H](O)c1ccccc1`, the composite z-score in [1] was -0.0349; in experiment [2], 0.907; in experiment [3], -0.0881; in experiment [4], 0.417; in [5], 1.25; in [6], 0.46. The composite z-score in experiment [7] is 0.77; in experiment [9], 0.506; in experiment [10], -0.215; in experiment [11], 1.57; in experiment [15] it was 2.44; in [17] it was 0.19. Further, the composite z-score in [18] was found to be 1.1; in experiment [19] it was 1.06; in experiment [20], 0.0671. For the same compound, the z-score in [8] was 0.499 (inactive); in experiment [12] it was 2.3 (inactive); in experiment [13], 3.07 (inactive); in experiment [14], 4.91 (inactive); in experiment [16], 0.925 (inactive).
As to `CN(C)CCCCCCNC(=O)[C@@H]1C[C@@H]2C(=O)N[C@@H](CCCCN)C(=O)N2[C@@H]1c1ccc(O)cc1`, the composite z-score was determined as 3.77 in [1]; 1.82 in experiment [2]; 0.939 in experiment [3]; 1.2 in experiment [4]; 1.65 in [5]; 2.91 in [6]. Besides, the composite z-score in [7] was 1.53; in [9], 3.81; in experiment [10], 3.69; in experiment [11], 1.54; in experiment [15] it was 4.67; in experiment [17] it was 1.87. In addition, the composite z-score turned out to be 2.25 in experiment [18], 1.02 in experiment [19] and 1.31 in experiment [20]. Further, the z-score is 0.918 (inactive) in [8]; -0.38 (inactive) in experiment [12]; -3.54 (inactive) in experiment [13]; -0.958 (inactive) in experiment [14]; 1.98 (inactive) in experiment [16].
`CCCCNC(=O)c1ccc(C#C[Si](C(C)C)(C(C)C)C(C)C)c(OC(C)=O)c1`: the composite z-score in [1] is -0.294; in experiment [2], -0.189; in experiment [3], -0.108; in experiment [4], 0.493; in experiment [5] it was 1.57; in experiment [6] it was 0.812. Further, the composite z-score in experiment [7] was 1.09; in experiment [9] it was 0.207; in experiment [10], 0.0722; in [11], 0.613; in experiment [15], 0.765; in [17], -0.0916. The figures for the composite z-score in experiment [18], in [19] and in experiment [20] were 0.926, 1.05 and -0.0208, respectively. For the same compound, the z-score is -0.198 (inactive) in [8]; -0.272 (inactive) in experiment [12]; -1.61 (inactive) in experiment [13]; 0.645 (inactive) in [14]; -0.423 (inactive) in [16].
On to `CN1C(=O)C2C=CC(C(O)c3cc(C(F)(F)F)cc(C(F)(F)F)c3)N(Nc3ccccc3)C2C1=O` (stereo not given), for which the composite z-score in experiment [1] is -0.481; in [2], -0.229; in [3], -0.0656; in [4], 0.05; in experiment [5] it was 0.245; in [6], 0.862. The composite z-score in [7] is 1.25; in [9], -0.106; in [10] it was -0.0994; in experiment [11], 0.237; in experiment [15] it was 3.85; in experiment [17], -0.194. Also, the composite z-score in experiment [18] was 0.325; in experiment [19] it was 0.377; in experiment [20], -0.155. In addition, the z-score is 0.715 (inactive) in experiment [8]; -0.506 (inactive) in [12]; -0.714 (inactive) in experiment [13]; -0.785 (inactive) in experiment [14]; -0.565 (inactive) in experiment [16].
Consider `Cc1cccc([C@H]2C[C@H]3C(I)=C[C@@H]2C(=O)[C@]32CO2)c1`, for which the composite z-score in experiment [1] is 0.165; in [2] it was 0.0974; in experiment [3] it was -0.128; in experiment [4], -0.152; in experiment [5], -0.714; in experiment [6], -0.507. For the same compound, the composite z-score in [7] was -0.38; in [9] it was -0.0256; in experiment [10] it was -0.236; in [11], -0.614; in [15], -0.842; in experiment [17], 0.0735. Moreover, the figures for the composite z-score in experiment [18], in [19] and in experiment [20] were 0.461, -0.0085 and -0.108, respectively. The z-score in experiment [8] was 2.56 (inactive); in [12], -2.5 (inactive); in experiment [13], -20.2 (active); in experiment [14], -2.15 (inactive); in [16], -0.2 (inactive).
In the case of `C=CCNC(=O)[C@H]1[C@@H]2C(=O)O[C@@H](c3ccccc3)[C@@H](c3ccccc3)N2[C@@H](c2ccc(OCCO)cc2)[C@]12C(=O)Nc1ccc(C#CCNC(N)=O)cc12`, the composite z-score in experiment [1] stood at 0.264; in experiment [2] it was 0.311; in [3], 0.0015; in [4], 0.641; in experiment [5], 0.112; in experiment [6] it was 0.883. In addition, the composite z-score was found to be 0.817 in experiment [7]; 1.28 in experiment [9]; 0.0623 in experiment [10]; 1.56 in experiment [11]; 1.98 in experiment [15]; 0.155 in experiment [17]. Moreover, the composite z-score in [18] was determined as 1.1; in [19], 1.07; in [20] it was 0.0562. In addition, the z-score in experiment [8] is -0.651 (inactive); in experiment [12], 2.34 (inactive); in experiment [13], 1.48 (inactive); in [14], 4.76 (inactive); in [16], 0.714 (inactive).
As for `COc1ccc([Si](C)(C)[C@H]2[C@H](CC(=O)N3Cc4ccccc4C[C@H]3CO)O[C@@]3(C(=O)N(Cc4ccc(N5C(=O)c6cccc7cccc5c67)cc4)c4ccccc43)[C@@H]2C)cc1`, the composite z-score in [1] is -0.0494; in [2], 0.245; in experiment [3], -0.0953; in experiment [4], 0.329; in [5] it was 0.393; in experiment [6] it was 1.73. For the same compound, the composite z-score was 1.17 in experiment [7]; 1.07 in experiment [9]; 0.61 in experiment [10]; 1.56 in experiment [11]; 2.7 in experiment [15]; -0.178 in [17]. Moreover, the composite z-score is 1.14 in experiment [18], 1.15 in experiment [19] and -0.027 in [20]. In addition, the z-score in [8] is -4.44 (inactive); in experiment [12], -0.823 (inactive); in experiment [13] it was 1.17 (inactive); in [14] it was 2.88 (inactive); in [16], 0.489 (inactive).
Consider `COCCCNC(=O)[C@@H]1c2ccccc2C(=O)N(C2Cc3ccccc3C2)[C@H]1c1ccc(CO)cc1`, for which the composite z-score is -0.0989 in experiment [1]; 0.703 in [2]; -0.151 in [3]; 0.0338 in experiment [4]; -0.0746 in experiment [5]; 0.209 in [6]. Besides, the composite z-score in [7] was 1.4; in experiment [9], 0.506; in experiment [10] it was -0.137; in [11] it was 1.17; in [15], 1.74; in experiment [17] it was -0.0237. Further, the composite z-score in experiment [18] was 0.163; in experiment [19] it was -0.0847; in [20] it was -0.0549. Besides, the z-score in [8] was 0.0504 (inactive); in experiment [12], 0.0011 (inactive); in [13], -0.471 (inactive); in experiment [14], -0.559 (inactive); in experiment [16], 0.935 (inactive).
